# From PubChem BioAssay (EPA / NIEHS)
# Activity calls are given as the source filed them. How the source made its calls: active means hit-call score of the fitted dose curve at least 0.9, where 1 is the maximum; inactive means score below 0.9.
# Read-out: BCL2L11 (gene 10018)
# Assay: LTEA_HepaRG_BCL2L11: Life Technologies and Expression Analysis (LTEA) Assay for Bcl-2 (BCL2L11) gene using HepaRG (AID 2283473)
# Details: mRNA level, 48 h; actives raise or lower the signal
# Experimental: LTEA_HepaRG is a cell based, multiplexed-readout assay that uses HepaRG, a human liver cell line, with measurements taken at 48 hours after chemical dosing on a 96-well plate.LTEA_HepaRG_BCL2L11 is one of 102 assay component(s) measured in the LTEA HepaRG cell culture assay. It is a marker of Cell proliferation, survival, death.Data from the assay component LTEA_HepaRG_BCL2L11 was analyzed into 1 endpoint. This assay endpoint, LTEA_HepaRG_BCL2L11, was analyzed with bidirectional fitting relative to DMSO as the negative control and baseline of activity. Using a type of inducible reporter, measures of mRNA induction for gain or loss-of-signal activity can be used to understand regulation of transcription factor activity. To generalize the intended target to other relatable targets, this assay endpoint is annotated to the cell cycle intended target family, where the subfamily is Cell proliferation, survival, death.
# A total of 1060 chemcials from the ToxCast library were tested in eight-point concentration-response experiments. Cell culture and cytotoxicity assays were conducted at Thermo Fisher Scientific's Custom Services facility (Madison, WI). A single lot of human HepaRG cells (Thermo Fisher Scientific, Frederick, MD) was used for the cell culture experiments. 96-well format collagen type I coated plates of human HepaRG cells were prepared using established methods. Briefly, cryopreserved HepaRG cells were thawed, plated at a density of approximately 100,000 cells/well in HepaRG Thaw, Plate, and General Purpose media (HPRG770, Thermo Fisher Scientific), and incubated for 48 hours. 0.5% DMSO was selected as vehicle control to balance the requisite need of DMSO in HepaRG cultures to maintain differentiation (for example, baseline metabolism, proportions of hepatocytes vs. cholangiocytes), while enabling further hepatic receptor pathway activation (for example, PXR and CAR) in response to chemical exposure. 48 hours after plating, the culture medium was replaced with HepaRG Serum-Free Incudtion Media. Cells were exposed to each test chemical in duplicate and maintained in CO2 incubators for another 48 hours. Chemical plates were thawed to room temperature and 200x concentrations of treatment groups were prepared. 8-point conentration-reponse curves were made with the highest exposure at 100 uM, followed by half-log dilutions, all in 0.5% DMSO. Each test plate contained variouse controls, induction positive controls (1mM phenobarbital), cytotoxicity positive controls ([…] aflatoxin B1), vehicle controls (0.5% DMSO), and total lysis controls (0.5% DMSO). Cell morphology images were taken using an Essen IncuCyte FLR automated microscope, with six 96-well plates imaged in about 24 minutes. Images were captured and exported and JPEG files. Spent culture media was transfered to black-well plates for the LDH assay, and remaining media was sorted at -80 C for later use. Cells were treated with RLT buffer and frozen until shipped for gene expression analysis. Total RNA was isolated from the cell suspension in 75 uL of Buffer RLT (Qiagen, Germantown, MD 20874) by Quintiles/Expression Analysis (Durham, NC) using a custom isolation procedure. Total RNA from each plate well was transferred to a preamplification plate. Fluidigm's 96.96 Dynamic ArrayTM (Fluidigm, Amsterdam, the Netherlands) technology was used for gene expression analyses by quantitative reverse transcription polymerase chain reaction (qRT-PCR, performed by Quintiles/Expression Analysis, Durham, NC)89. Standard TaqManTM Assays (Applied Biosystems/ThermoFisher Scientific, Foster City, CA) were used to assess the expression of 93 genes selected based on their selectivity and sensitivity to important hepatic receptors known to be modulated by environmental chemicals; importance in human hepatocyte functionality; and hepatotoxicity. […]
SMILES,outcome,AC50
CCCCC(CC)COC(=O)c1ccc(C(=O)OCC(CC)CCCC)c(C(=O)OCC(CC)CCCC)c1 (stereo not given),inactive,–
CC(C)N(Cc1ccccc1)C(=O)C(C)(C)C,inactive,–
C[N+](C)(C)CC1CO1 (stereo not given),inactive,–
CN(C)c1ccc(C(=O)c2ccc(N(C)C)cc2)cc1,inactive,–
C1=Cc2cccc3cccc1c23,inactive,–
c1ccc(C2CO2)cc1 (stereo not given),inactive,–
OCCCBr,inactive,–
O=C(N[C@H](c1ccccc1)[C@@H]1CN2CCC1CC2)c1c(Cl)ccc(C(F)(F)F)c1Cl,–,11.3 µM (active)
CCCCCCCCCCCCCN1CC(C)OC(C)C1 (stereo not given),inactive,–
[O-][Cl+]O,inactive,–
CCN(CC)N=O,inactive,–
O=C(Oc1ccc(Br)cc1)N1CCN2CCC1CC2,inactive,–
O=[N+]([O-])C(Br)(CO)CO,inactive,–
COC(=O)c1ccccc1N,inactive,–
CC(C)(O)c1cnn2c(-c3ccc(F)c(-c4c(F)cccc4C#N)c3)cnc2n1,inactive,–
O=Cc1ccco1,inactive,–
Cc1cccc(N)c1N,–,9.92 µM (active)
Nc1ccc(Oc2ccc(N)cc2)cc1,inactive,–
CCCSC(=O)N(CCC)CCC,inactive,–
Oc1ccc2ccc3cccc4ccc1c2c34,inactive,–

SMILES,outcome,AC50
CN(C)[C@@H]1C(=O)C(C(N)=O)=C(O)[C@@]2(O)C(=O)C3=C(O)c4c(O)cccc4[C@@](C)(O)[C@H]3C[C@@H]12,inactive,–
CS(=O)(=O)NC(=O)c1cc(Oc2ccc(C(F)(F)F)cc2Cl)ccc1[N+](=O)[O-],inactive,–
ClCCOCCCl,inactive,–
Nc1cc(Cl)cc(C(=O)O)c1Cl,inactive,–
CC(C)(OOC(C)(C)c1ccccc1)c1ccccc1,inactive,–
[Cl-].[Cl-].[Hg+2],inactive,–
ClC1=C(Cl)[C@]2(Cl)[C@H]3[C@H]([C@@H]4C=C[C@H]3C4)[C@@]1(Cl)C2(Cl)Cl,inactive,–
C=CCc1ccc2c(c1)OCO2,inactive,–
Cc1ccc([N+](=O)[O-])cc1,inactive,–
CCCCCCCCOC(=O)c1ccc(C(=O)OCCCCCCCC)c(C(=O)OCCCCCCCC)c1,inactive,–
CCOC(=O)[C@]1(c2ccccc2)Oc2ccccc2[C@@H]1N,inactive,–
CCC[CH2][Sn]([Cl])([CH2]CCC)[CH2]CCC,–,11.7 µM (active)
N#CC(Br)Br,inactive,–
Clc1ccc(C(c2ccc(Cl)cc2)C(Cl)(Cl)Cl)cc1,inactive,–
Oc1ccccc1Cl,inactive,–
Nc1ccc(Cc2ccc(N)cc2)cc1,inactive,–
CCOc1cccc(C2(N3CCN(c4ccccc4)CC3)CCC(C)CC2)c1 (stereo not given),inactive,–
CCC(C)c1ccc(O)cc1 (stereo not given),inactive,–
c1ccc2c(c1)-c1cccc3cccc-2c13,inactive,–
CCN(CC)CCO,inactive,–
